Test [1] is described as follows: qHTS for Inhibitors of the Functional Ribonucleoprotein Complex (vRNP) of Lassa (LASV) Arenavirus: LASV Primary Screen - GLuc reporter signal (AID 1347082; calls by dose curve; tested in HEK293 reporter line; also: % is scaled to controls: 0 for no effect and ±100 for the full control effect; nearly all actives have a fitted effect of over 60% in size).
The nature of test [2]: AP1 Signaling Pathway (AID 357; active = well fitted curve in either direction with a large enough effect, not every such curve was filed as active;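 also: ME-180 reporter cells stimulated with EGF at its EC50 level; % is scaled to controls: 0 for no effect and ±100 for the full control effect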). Summed up: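 AP-1-bla ME-180 cells, Opti-MEM + 0.5% dialyzed FBS, plated overnight 37 °C. Cpd titration + EC50 EGF, 5 h 37 °C. CCF4 2.5 h RT; ex 405, em 460/530 ratio → %activity, AC50.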
Test [3] addresses Cytochrome P450 1A2 (Homo sapiens) (UniProt P05177). The experiment in a line: p450-cyp1a2 (AID 410; calls by dose curve;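 also: -100% = full effect of reference inhibitor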). Summed up:
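O-Demethylation of luciferin 6' methyl ether by human CYP1A2 is monitored as luciferase luminescence. Substrate sits at Km (100uM); enzyme is 20nM. Values are scaled to 57 uM furafylline as maximal inhibition.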

Test [4] can be described thus: NFAT Signaling Pathway (AID 444; active = well fitted curve in either direction with a large enough effect, not every such curve was filed as active;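 also: carbachol stimulus at about its EC50 of 1 µM final; % is scaled to controls: 0 for no effect and ±100 for the full control effect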). The following applies: Jurkat NFAT-bla M1, carbachol, beta-lactamase ratio, 5 h; at 17.2 µM (top of the series). Summed up:
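Jurkat cells carrying an NFAT-driven β-lactamase reporter and co-transfected muscarinic M1 receptor were treated with compound plus carbachol (1 uM final, an EC50 level) for 5 h at 37 °C. CCF4 loading followed for 1 h at RT; 460/530 nm ratio gave %activity.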

Test [5] is described as follows: Stat Signaling Pathway (AID 446; active = well fitted curve in either direction with a large enough effect, not every such curve was filed as active;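 also: ME-180 cervical cancer cells given 40 pM IL-6 alongside compound; SIE-controlled beta-lactamase reporter measured as 460/530 nm FRET emission ratio; % is scaled to controls: 0 for no effect and ±100 for the full control effect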). An outline of the steps: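 Compound effects on IL-6-induced STAT reporter activity were measured in ME-180 cells. After overnight culture, cells were co-treated with 40 pM IL-6 for 5 hrs before beta-lactamase substrate loading at room temperature.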
For test [6], the target named is Glucocorticoid receptor (Homo sapiens) (UniProt P04150). The experiment in a line: GR-GFP Redistribution (AID 450;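 active = compounds whose dose series gives a full or clear partial fitted curve of increased nuclear translocation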; also: potency is read from the fitted curve at half-maximal effect). The settings on record: U2OS GR-GFP nuclear translocation, laser cytometry, 2 h.
Glucocorticoid receptor (Homo sapiens), sequence (P04150 whole entry, looked up): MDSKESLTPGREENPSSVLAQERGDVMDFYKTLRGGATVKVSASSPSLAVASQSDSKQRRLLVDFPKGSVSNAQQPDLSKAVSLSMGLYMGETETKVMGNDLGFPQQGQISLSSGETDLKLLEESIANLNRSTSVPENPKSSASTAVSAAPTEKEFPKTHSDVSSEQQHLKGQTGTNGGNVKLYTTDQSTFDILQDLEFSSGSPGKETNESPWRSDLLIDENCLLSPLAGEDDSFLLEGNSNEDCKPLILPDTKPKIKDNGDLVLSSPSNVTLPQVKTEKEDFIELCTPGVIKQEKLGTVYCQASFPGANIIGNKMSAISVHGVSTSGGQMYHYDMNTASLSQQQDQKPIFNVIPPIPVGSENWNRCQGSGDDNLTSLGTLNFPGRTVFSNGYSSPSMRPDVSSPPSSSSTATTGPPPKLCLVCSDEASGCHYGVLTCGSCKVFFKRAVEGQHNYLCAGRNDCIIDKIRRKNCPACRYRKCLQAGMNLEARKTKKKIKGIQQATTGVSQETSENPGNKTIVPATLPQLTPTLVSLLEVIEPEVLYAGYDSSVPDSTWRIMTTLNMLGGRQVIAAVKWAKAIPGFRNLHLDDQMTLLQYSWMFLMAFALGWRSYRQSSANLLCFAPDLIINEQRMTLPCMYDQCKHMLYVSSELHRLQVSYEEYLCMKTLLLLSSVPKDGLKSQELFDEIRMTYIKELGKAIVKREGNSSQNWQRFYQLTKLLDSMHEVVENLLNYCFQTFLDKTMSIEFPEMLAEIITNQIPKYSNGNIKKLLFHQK
Test [7] has the same target. The experiment in a line: GR-EFC Redistribution (AID 451; calls by dose curve; also: potency is read from the fitted curve at half-maximal effect). The following applies: CHO-K1 GR-EFC translocation, beta-gal luminescence, 2 h. Summed up:
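CHO-K1 cells stably expressing nuclear-localized β-gal enzyme acceptor and GR fused C-terminally to the enzyme donor fragment; ligand-driven nuclear translocation restores β-gal by complementation. Compounds titrated up to 46 uM final, 2 h at 37 °C; luminescence read.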

For test [8], the target named is 3',5'-cyclic-AMP phosphodiesterase 4B (Homo sapiens) (UniProt Q07343). The experiment in a line: qHTS Assay for Inhibitors of PDE-IV (AID 607; active = well fitted activation curve with a large enough effect in the main read-out, with a control signal flat, not every such curve was filed as active; also: % of control where 0% means no effect). Summed up: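 ACTOne HEK293 cells carry a modified cAMP-gated CNG channel and express endogenous PDE4; plated 1000 cells/well, compounds up to 22.9 uM final. Membrane-potential dye fluorescence (ex 535/em 590) was read; parental cells received 10 uM forskolin + 100 uM RO 20-1724.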
3',5'-cyclic-AMP phosphodiesterase 4B (Homo sapiens), sequence (Q07343 whole entry, looked up): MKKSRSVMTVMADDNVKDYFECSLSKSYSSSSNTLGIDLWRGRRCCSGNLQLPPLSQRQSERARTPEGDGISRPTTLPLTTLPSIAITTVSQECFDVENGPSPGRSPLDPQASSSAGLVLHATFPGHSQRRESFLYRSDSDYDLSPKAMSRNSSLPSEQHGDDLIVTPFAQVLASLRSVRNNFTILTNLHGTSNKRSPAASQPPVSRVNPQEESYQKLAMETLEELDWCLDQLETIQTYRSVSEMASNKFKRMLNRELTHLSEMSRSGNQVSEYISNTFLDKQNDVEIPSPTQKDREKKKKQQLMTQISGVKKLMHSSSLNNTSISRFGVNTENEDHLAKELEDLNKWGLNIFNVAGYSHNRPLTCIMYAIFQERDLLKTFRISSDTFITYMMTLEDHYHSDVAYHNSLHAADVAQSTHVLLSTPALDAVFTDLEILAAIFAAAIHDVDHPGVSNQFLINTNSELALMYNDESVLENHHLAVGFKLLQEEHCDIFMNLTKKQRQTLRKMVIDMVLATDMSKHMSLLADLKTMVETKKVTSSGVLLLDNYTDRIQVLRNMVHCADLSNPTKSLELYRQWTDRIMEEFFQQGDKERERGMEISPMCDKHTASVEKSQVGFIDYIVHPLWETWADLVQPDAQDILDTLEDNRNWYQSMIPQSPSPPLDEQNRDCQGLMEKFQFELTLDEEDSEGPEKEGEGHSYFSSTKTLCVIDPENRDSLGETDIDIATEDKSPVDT

Test [9] concerns the target Cytochrome P450 3A4 (Homo sapiens) (UniProt P08684). The experiment in a line: qHTS Assay for Inhibitors and Substrates of Cytochrome P450 3A4 (AID 884). Also: % is scaled to controls: 0 for no effect and ±100 for the full control effect; nearly all actives have a fitted effect of over 50% in size. Summed up: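 Luminescent readout of luciferin produced by CYP3A4 (20 nM) dealkylation of Luciferin-PPXE, 25 uM (its KM). NADPH-driven reaction ran 60 min at RT after 10 min compound preincubation; data scaled to 57 uM ketoconazole as 100% inhibition.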
On the technique in general: In qHTS, concentration-response curves come from the screen itself.

The target of test [10] is Cytochrome P450 2D6 (Homo sapiens) (UniProt P10635). The experiment in a line: qHTS Assay for Inhibitors and Substrates of Cytochrome P450 2D6 (AID 891).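 Also: luciferin methyl ether substrate demethylated by CYP2D6 with NADPH regeneration; % is scaled to controls: 0 for no effect and ±100 for the full control effect; nearly all actives have a fitted effect of over 60% in size.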 An outline of the steps:
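Luminescent read-out of luciferin formed by 5 nM human CYP2D6 demethylating 30 uM Luciferin-ME EGE (Km level) over 60 min at room temperature after NADPH regeneration addition. Data normalized to full inhibition by 1.43 uM quinidine.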

The target of test [11] is Cytochrome P450 2C19 (Homo sapiens) (UniProt P33261). The experiment in a line: qHTS Assay for Inhibitors and Substrates of Cytochrome P450 2C19 (AID 899). Also: % is scaled to controls: 0 for no effect and ±100 for the full control effect; nearly all actives have a fitted effect of over 60% in size. Summed up:
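In 50mM KPO4, the reaction held 5nM enzyme and KM-level (10uM) Luciferin-H EGE; it ran 60 min at 37C after NADPH regeneration and a 10 min compound preincubation. Luminescence values were scaled to 57uM ketoconazole as complete inhibition.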

Test [12] can be described thus: qHTS Assay for Lipid Storage Modulators (AID 1519; calls by dose curve). The following applies: Drosophila S3 cells, BODIPY lipid droplet/cell ratio, laser cytometry, cells loaded with oleic acid. Summed up: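 Cells seeded at 5,000 per well were treated with compounds over a concentration series and loaded with oleic acid (400 uM, as added). Lipid droplet fluorescence (488 nm excitation, 500-530 nm channel) was read by laser-scanning cytometry and normalized to 20 uM Triacsin C.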

For test [13], the target named is DNA dC->dU-editing enzyme APOBEC-3G (Homo sapiens) (UniProt Q9HC16). Nature of the test: qHTS for inhibitors of Vif-A3G interactions: Validation (AID 588379). Also: 0% is about no effect. Summed up:
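Yellow fluorescence (Ex 488, Em 500-530) of Vif-coexpressing HeLa A3G-eYFP cells, scanned by Acumen cytometer, reports blocked A3G degradation. Cells plated at 700/well overnight at 37 deg C before compound addition, then a further overnight compound incubation at 37 deg C.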

Test [14] is described as follows: P-glycoprotein substrates identified in KB-3-1 adenocarcinoma cell line, qHTS therapeutic library screen (AID 1346986). Also: nearly all actives have a fitted effect of over 60% in size.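 Also: potency is read from the fitted curve at half-maximal effect; potency is for cytotoxicity meaning loss of cell viability.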 An outline of the steps:
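72 h cell-killing screen, 500 cells/well, CellTiter-Glo luminescence. Paired lines KB-3-1/KB-8-5-11; P-gp dependence checked by tariquidar co-treatment and HEK-293 MDR-19 versus empty-vector cells.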

Test [15] can be described thus: P-glycoprotein substrates identified in KB-8-5-11 adenocarcinoma cell line, qHTS therapeutic library screen (AID 1346987). Also: nearly all actives have a fitted effect of over 65% in size. Also: potency is read from the fitted curve at half-maximal effect. Summed up:
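Luminescence from CellTiter-Glo, read 5 min after addition, quantified survival of KB-8-5-11 (P-gp-overexpressing) cells exposed to compounds for 72 h. AC50 was derived from concentration-response curves.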

Test [16] in a line: Primary qHTS for inhibitors of nuclear receptor binding SET domain protein 2 (NSD2) in an isogenic RCH-ACV NSD2 p.E1099K mutant (9B) (AID 1645876). Also: nearly all actives have a fitted effect of over 70% in size. Also: potency is read from the fitted curve at half-maximal effect.
The nature of test [17]: Primary qHTS for inhibitors of nuclear receptor binding SET domain protein 2 (NSD2) in an RCH-ACV wild type WT cells (2C) (AID 1645877). Also: nearly all actives have a fitted effect of over 70% in size. Also: potency is read from the fitted curve at half-maximal effect.
The target in test [18] is Glutathione peroxidase 1 (Homo sapiens) (UniProt P07203). The experiment in a line: Primary qHTS Assay for Inhibitors of Recombinant Selenoprotein Glutathione Peroxidase 1 (GPX1) (AID 1845191). Also: nearly all actives have a fitted effect of over 65% in size. An outline of the steps:
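GPX1 10 nM, GR 100 nM, GSH 1 mM, NADPH 0.5 mM, CHP 0.5 mM (final). 30-min cpd preincubation, RT. Ex340/Em450 read t=0, t=15 min.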

Test [19] in a line: qHTS Assay for Identifying Gametocytocidal Compounds (AID 743244).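 Also: % is scaled to controls: 0 for no effect and ±100 for the full control effect; actives lower the fluorescent signal which means gametocytes are killed.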 The following applies: P. falciparum 3D7 stage III-V gametocytes, alamarBlue, 72 h; max response: stronger effect = lower value. Summed up:
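3D7 gametocytes, stages III–V, 20,000/well; cpd 72 h, 37 °C/5% CO2; + alamarBlue 24 h; fluor. Ex 525/Em 598.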

Test [20] is described as follows: Drug repurposing screens with cells derived from glioblastoma tumor samples (AID 1345199). Also: % is scaled to controls: 0 for no effect and ±100 for the full control effect; nearly all actives have a fitted effect of over 40% in size. The following applies: GBM patient neurospheres viability, ATP luminescence, 48 h; Potency: tumour line A; series mostly up to 45.9 µM. Summed up: (§1)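 Primary testing used CD133+ neurospheres from four GBM patients, seven concentrations, 48 h exposure and ATP-based viability; confirmation added three slower-growing patient lines.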

In the next test the test system is astro. The description is as above. The settings on record: viability, ATP luminescence, 48 h; series mostly up to 45.9 µM. Summed up:
as §1

The nature of test [21]: Primary qHTS for inhibitors of SARS-S pseudo-typed particle cell entry (AID 1479145; calls by dose curve; also: nearly all actives have a fitted effect of over 45% in size).
The nature of test [22]: Primary qHTS for Huh7 cytotoxicity: counterscreen for inhibitors of MERS-S pseudotyped particle cell entry (AID 1479147; calls by dose curve; also: % is scaled to controls: 0 for no effect and ±100 for the full control effect). The settings on record: outcome: dose series up to 57.1 µM unless noted.
The nature of test [23]: Primary qHTS for inhibitors of MERS-S pseudo-typed particle cell entry (AID 1479149; calls by dose curve; also: nearly all actives have a fitted effect of over 60% in size).
Test [24] in a line: Primary qHTS for Vero E6 cytotoxicity: counterscreen for inhibitors of SARS-S pseudo-typed particle cell entry (AID 1479150; calls by dose curve). The following applies: outcome: dose series up to 57.1 µM unless noted.
A short description of test [25]: Cytotoxicity counterscreen for inhibitors of SARS-CoV-2 cell entry (AID 1645845; calls by dose curve; also: nearly all actives have a fitted effect of over 50% in size). Summed up:
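After a 15 min room-temperature ATPLite 1step step, luminescence reflected ATP remaining in HEK293-ACE2 cells exposed to compound for 1 h plus 48 h at 37 C, with percent activity set by cell and no-cell controls.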
On the technique in general: A counterscreen serves to expose hits that act by an unwanted route or on another target.

A short description of test [26]: Primary qHTS to identify inhibitors of SARS-CoV-2 cell entry (AID 1645846; calls by dose curve; also: nearly all actives have a fitted effect of over 45% in size). The settings on record: activity change, negative = inhibition: at 57.1 µM (top of the series) unless noted. An outline of the steps: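 Entry measured by luciferase signal 48 h after adding SARS-CoV-2-S pseudotyped MLV particles to HEK293-ACE2 cells preincubated 1 h with compounds. Normalisation: bald particles and spike particles.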

Test [27] concerns the target Phospholipid hydroperoxide glutathione peroxidase GPX4 (Homo sapiens) (UniProt P36969). The experiment in a line: Primary qHTS Assay for Inhibitors of Recombinant Selenoprotein Glutathione Peroxidase 4 (GPX4) (AID 1845192). Also: nearly all actives have a fitted effect of over 65% in size. Summed up:
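qHTS, GR-coupled: GPX4 200 nM + cpd 30 min RT → GSH 1 mM, NADPH 0.5 mM, GR 100 nM → CHP 0.5 mM start; fluor 340/450 at t0 and t15 min; no-enzyme wells as control.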

The target in test [28] is Catechol O-methyltransferase (Homo sapiens) (UniProt P21964). The experiment in a line: Confirmatory Screen for Target Class Profiling of Small Molecule Inhibitors of Methyltransferases (AID 1745852; calls by dose curve; also: potency is read from the fitted curve at half-maximal effect). The settings on record: MTase-Glo luminescence, SAH detection, recombinant enzyme; measured here: COMT max response; stronger effect = lower value.
Catechol O-methyltransferase (Homo sapiens), sequence (P21964 whole entry, looked up): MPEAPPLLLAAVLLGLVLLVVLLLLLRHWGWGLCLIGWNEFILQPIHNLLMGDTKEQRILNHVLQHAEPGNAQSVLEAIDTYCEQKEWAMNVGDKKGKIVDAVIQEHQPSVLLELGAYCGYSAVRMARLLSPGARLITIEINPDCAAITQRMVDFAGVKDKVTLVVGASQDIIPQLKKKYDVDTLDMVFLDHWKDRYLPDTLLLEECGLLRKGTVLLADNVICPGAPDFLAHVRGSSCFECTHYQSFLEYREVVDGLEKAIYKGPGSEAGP
The target of test [29] is Guanidinoacetate N-methyltransferase (Homo sapiens) (UniProt Q14353). The test is described as above. The settings on record: activity change, negative = inhibition: at 57.3 µM (top of the series) unless noted.
Test [30] deals with Nicotinamide N-methyltransferase (Homo sapiens) (UniProt P40261). The test is described as above. The following applies: MTase-Glo luminescence, SAH detection, recombinant enzyme; measured here: NNMT max response; stronger effect = lower value.
Nicotinamide N-methyltransferase (Homo sapiens), sequence (P40261 whole entry, looked up): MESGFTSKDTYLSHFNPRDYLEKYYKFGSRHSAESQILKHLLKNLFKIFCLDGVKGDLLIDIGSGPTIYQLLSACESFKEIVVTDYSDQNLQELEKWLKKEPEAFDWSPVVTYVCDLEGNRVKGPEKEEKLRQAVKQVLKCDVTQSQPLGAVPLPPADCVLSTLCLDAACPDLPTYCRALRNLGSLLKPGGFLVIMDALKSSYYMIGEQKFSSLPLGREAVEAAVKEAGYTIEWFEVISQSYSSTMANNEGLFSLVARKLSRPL
In test [31] the target is Phenylethanolamine N-methyltransferase (Homo sapiens) (UniProt P11086). The test is described as above. The following applies: MTase-Glo luminescence, SAH detection, recombinant enzyme; measured here: PNMT max response; stronger effect = lower value.
Phenylethanolamine N-methyltransferase (Homo sapiens), sequence (P11086 whole entry, looked up): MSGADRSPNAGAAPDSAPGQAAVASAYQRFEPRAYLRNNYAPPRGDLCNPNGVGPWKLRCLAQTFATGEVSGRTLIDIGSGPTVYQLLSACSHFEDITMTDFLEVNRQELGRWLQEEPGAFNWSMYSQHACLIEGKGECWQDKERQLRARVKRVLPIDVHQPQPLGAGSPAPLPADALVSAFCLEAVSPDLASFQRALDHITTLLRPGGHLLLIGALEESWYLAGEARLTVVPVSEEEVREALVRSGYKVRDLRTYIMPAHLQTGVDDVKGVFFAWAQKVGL

Values joined by “and” are separate entries in the source; they are usually repeats but may differ in a detail not shown here. Equal entries are not always repeated. Results filed as inconclusive are left out. Active and inactive are the calls of the source. Unless noted, calls follow the shape of the dose curve; as a rule, active = well fitted curve in the direction sought with a large enough effect; inconclusive = small, poorly fitted or top-dose-only effect, or another doubt; inactive = no such curve, though single readings can be large; an effect the other way counts as inactive or inconclusive.

Glutathione peroxidase 1 (Homo sapiens), sequence (P07203 whole entry, looked up): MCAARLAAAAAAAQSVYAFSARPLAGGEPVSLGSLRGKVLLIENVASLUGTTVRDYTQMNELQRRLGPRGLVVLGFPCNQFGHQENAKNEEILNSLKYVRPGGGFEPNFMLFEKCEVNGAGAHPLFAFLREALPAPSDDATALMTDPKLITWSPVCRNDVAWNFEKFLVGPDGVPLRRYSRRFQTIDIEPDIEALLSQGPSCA
Cytochrome P450 1A2 (Homo sapiens), sequence (P05177 whole entry, looked up): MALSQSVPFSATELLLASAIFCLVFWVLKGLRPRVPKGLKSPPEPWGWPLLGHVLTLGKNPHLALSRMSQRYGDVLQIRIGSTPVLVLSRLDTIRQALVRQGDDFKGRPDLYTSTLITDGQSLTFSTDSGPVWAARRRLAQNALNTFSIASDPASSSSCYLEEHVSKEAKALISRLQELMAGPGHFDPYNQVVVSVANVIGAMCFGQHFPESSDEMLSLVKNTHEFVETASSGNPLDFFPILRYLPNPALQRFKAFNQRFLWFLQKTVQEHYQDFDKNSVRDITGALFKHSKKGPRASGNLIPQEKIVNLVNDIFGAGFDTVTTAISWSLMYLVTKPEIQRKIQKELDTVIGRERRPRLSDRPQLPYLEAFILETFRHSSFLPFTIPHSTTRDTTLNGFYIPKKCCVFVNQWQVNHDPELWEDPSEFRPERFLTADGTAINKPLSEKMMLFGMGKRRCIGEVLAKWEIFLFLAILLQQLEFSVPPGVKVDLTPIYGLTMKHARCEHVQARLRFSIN
DNA dC->dU-editing enzyme APOBEC-3G (Homo sapiens), sequence (Q9HC16 whole entry, looked up): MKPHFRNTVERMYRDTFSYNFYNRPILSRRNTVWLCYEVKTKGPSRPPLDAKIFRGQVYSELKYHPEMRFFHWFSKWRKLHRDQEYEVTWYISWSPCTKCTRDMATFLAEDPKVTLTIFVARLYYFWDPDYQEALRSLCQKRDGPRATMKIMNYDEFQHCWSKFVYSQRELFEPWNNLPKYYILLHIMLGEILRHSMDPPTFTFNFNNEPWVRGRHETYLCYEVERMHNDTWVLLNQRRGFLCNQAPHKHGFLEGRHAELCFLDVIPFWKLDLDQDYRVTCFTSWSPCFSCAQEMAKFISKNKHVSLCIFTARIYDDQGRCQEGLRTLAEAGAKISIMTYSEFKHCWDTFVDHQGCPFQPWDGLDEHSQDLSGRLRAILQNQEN
Cytochrome P450 3A4 (Homo sapiens), sequence (P08684 whole entry, looked up): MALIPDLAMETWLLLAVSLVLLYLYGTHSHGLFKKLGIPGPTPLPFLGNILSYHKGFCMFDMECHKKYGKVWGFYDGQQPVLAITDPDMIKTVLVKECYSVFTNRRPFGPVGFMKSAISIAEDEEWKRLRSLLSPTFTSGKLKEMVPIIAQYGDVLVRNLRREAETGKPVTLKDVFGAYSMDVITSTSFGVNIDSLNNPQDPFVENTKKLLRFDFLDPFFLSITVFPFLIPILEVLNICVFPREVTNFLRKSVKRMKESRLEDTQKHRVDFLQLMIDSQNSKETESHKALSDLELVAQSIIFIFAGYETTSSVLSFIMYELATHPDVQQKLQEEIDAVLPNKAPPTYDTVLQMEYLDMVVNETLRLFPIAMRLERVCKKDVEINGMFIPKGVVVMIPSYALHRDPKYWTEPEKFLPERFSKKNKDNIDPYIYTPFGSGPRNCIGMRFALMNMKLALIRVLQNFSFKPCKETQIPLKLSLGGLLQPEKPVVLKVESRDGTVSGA
Cytochrome P450 2C19 (Homo sapiens), sequence (P33261 whole entry, looked up): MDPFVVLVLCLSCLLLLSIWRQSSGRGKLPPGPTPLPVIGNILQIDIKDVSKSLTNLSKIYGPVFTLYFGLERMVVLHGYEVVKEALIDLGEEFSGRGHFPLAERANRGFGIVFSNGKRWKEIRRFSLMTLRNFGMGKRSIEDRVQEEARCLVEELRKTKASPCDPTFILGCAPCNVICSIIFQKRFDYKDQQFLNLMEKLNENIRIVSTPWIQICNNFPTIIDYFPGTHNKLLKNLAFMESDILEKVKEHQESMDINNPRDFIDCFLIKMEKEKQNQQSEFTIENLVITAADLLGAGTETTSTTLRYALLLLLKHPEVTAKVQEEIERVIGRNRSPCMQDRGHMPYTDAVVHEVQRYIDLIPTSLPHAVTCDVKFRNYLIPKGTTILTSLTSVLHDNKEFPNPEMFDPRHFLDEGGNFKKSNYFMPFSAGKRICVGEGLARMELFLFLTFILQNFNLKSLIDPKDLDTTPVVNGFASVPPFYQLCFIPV
Phospholipid hydroperoxide glutathione peroxidase GPX4 (Homo sapiens), sequence (P36969 whole entry, looked up): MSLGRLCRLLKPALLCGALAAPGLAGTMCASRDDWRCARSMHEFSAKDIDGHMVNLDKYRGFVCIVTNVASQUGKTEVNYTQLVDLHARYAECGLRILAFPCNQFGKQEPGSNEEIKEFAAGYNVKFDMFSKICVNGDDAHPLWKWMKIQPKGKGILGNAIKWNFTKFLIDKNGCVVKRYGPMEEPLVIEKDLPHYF

For `COC(=O)C1CC23C=CCN4CCC5(c6ccccc6NC15C2C)C43` (stereo not given), in test [1], the Potency result is “inactive”.

With `COc1ccn(C)c(=O)c1C#N`, the outcome in test [2] and in test [5] was “inactive” throughout. For the same compound, the Potency entry in test [3], in [8], in test [9], in [10], in test [11] and in [13] was “inactive” throughout. Moreover, the Potency result in [14], in [15], in test [16], in test [17] and in [18] was “inactive” each time. Moreover, the activity change, negative = inhibition in [4] was 6.67% (inactive); in [12] (at 25.7 µM (top of the series)) it was -0.52% (inactive); in [12] (at 57.5 µM (top of the series)), 1.07% (inactive). The Potency in test [6] is > 20.6 µM (inactive) and > 46 µM (inactive); in [7], > 20.6 µM (inactive) and > 46 µM (inactive). Further, the max response was 4.19% and -22.1% in [12] (measured here: cell count channel max response); 5.59% and -19.6% in test [12] (measured here: lipid channel max response).

`CN[C@@]1(c2ccccc2Cl)CCCCC1=O`: the max response in test [19] was 0.413% (inactive). The Potency entry (in test [15]; in [20]; in the test with astro) was “inactive” each time.

As for `CO[C@H]1[C@@H](O)[C@@H](C)O[C@H](O[C@H]2[C@H](Oc3cccc4c(O)c5c(=O)oc6ccc(C)c7c(=O)oc(c34)c5c67)O[C@H](C)[C@H](O)[C@@H]2O)[C@@H]1O`, the Potency entry in test [1] is “inactive”.

On to `C[C@]12CC[C@H]3[C@@H](CCC4=CC(=O)CC[C@@]43C)[C@@H]1CC[C@@H]2OC(=O)CCc1ccccc1`, for which the max response in test [19] was 3.81% (inactive). The Potency in [15] was 10 µM (active). In addition, the Potency entry in test [21], in [23], in test [25], in test [18] and in [27] was “inactive” in each case. The outcome in test [22] and in test [24] was “inactive” throughout. In addition, the activity change, negative = inhibition in test [26] is -18.9%.

As to `CC1Oc2cc3c(-c4c(O)cc(O)c5c(O)c6c(cc45)OC(C)C(C)C6=O)c(O)cc(O)c3c(O)c2C(=O)C1C` (stereo not given), the Potency was 5.8 µM (active) in test [14], 1.3 µM (active) in [16], 1.16 µM (active) in test [17] and 24.1 µM (active) in test [29]. The activity in test [28] is -48.2%; in [30], -21.1%; in [31], -60.9%. Moreover, the Potency result in test [18] was “inactive”.

With `C/C=C1\NC(=O)[C@H](CC(N)=O)N(C)C(=O)C([C@@H](C)O)NC(=O)C(CCCc2ccc(OC)cc2)NC(=O)[C@H](C(C)C)NC(=O)/C(=C\C)NC(=O)[C@H](O)[C@@H](C[C@@H](O)CCCCCCC)NC(=O)[C@H](C)NC(=O)CN(C)C(=O)[C@H](CCC(N)=O)NC1=O` (stereo not given in full), the Potency entry in [1] is “inactive”.

Source of the values: PubChem BioAssay (NCATS).
